Inconclusive results are not listed. Calls of active or inactive are those of the source. The call rests on the fitted dose curve.
How the values were obtained:
[1] = target: Acetylcholinesterase (Homo sapiens) (UniProt P22303); assay: Acetylcholinesterase (AChE) small molecule antagonists: colormetric cell-based qHTS assay (AID 1347395); further: nearly all actives have a fitted effect of over 30% in size; further: potency means the concentration at half of the fitted maximal effect
Procedure, shortened: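 SH-SY5Y cells attached overnight, exposed to compound 30 min at 37 C, then given DTNB/acetylthiocholine; after 90 min at 37 C, colorimetric thiocholine read gives cellular AChE activity.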

[2] = target: Acetylcholinesterase (Homo sapiens) (UniProt P22303); assay: Acetylcholinesterase (AChE) small molecule antagonists: enzyme-based qHTS assay (AID 1347397); settings: Potency: AChE enzyme activity inhibition; outcome: AChE enzyme activity inhibition; further: nearly all actives have a fitted effect of over 55% in size; further: potency means the concentration at half of the fitted maximal effect
Procedure, shortened: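 Human recombinant acetylcholinesterase; substrate acetylthiocholine; thiocholine quantified with DTNB (colorimetric). Compound preincubation 30 min RT; reaction 10 min RT.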

[3] = target: Acetylcholinesterase (Homo sapiens) (UniProt P22303); assay: Acetylcholinesterase (AChE) small molecule antagonists: fluorescence cell-based qHTS assay (AID 1347398); settings: Potency: AChE activity; outcome: AChE activity; further: nearly all actives have a fitted effect of over 50% in size; further: potency means the concentration at half of the fitted maximal effect
Procedure, shortened: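 Thiocholine generated from acetylthiocholine by SH-SY5Y cell AChE is detected with Thiolite Green (Ex/Em 490/520 nm) after 40 min at room temperature, following 30 min compound pretreatment at 37 C.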

[4] = target: Acetylcholinesterase (Homo sapiens) (UniProt P22303); assay: Acetylcholinesterase (AChE) small molecule antagonists: enzyme-based qHTS assay with human liver microsomes (AID 1347399); settings: Potency: qHTS inhibition; outcome: qHTS inhibition; further: nearly all actives have a fitted effect of over 60% in size
Procedure, shortened: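 Recombinant human AChE (50 mU/mL in the enzyme mix) and human liver microsomes (0.25 mg/mL final) were preincubated with compound and NADPH (0.25 mg/mL final) for 30 min at 37 C. Acetylthiocholine/DTNB was then added; thiocholine was read colorimetrically after 10 min at room temperature.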
On the % scale 0 is the no-effect control and ±100 the full control effect.

Chain of Acetylcholinesterase (Homo sapiens) (P22303 whole entry, looked up): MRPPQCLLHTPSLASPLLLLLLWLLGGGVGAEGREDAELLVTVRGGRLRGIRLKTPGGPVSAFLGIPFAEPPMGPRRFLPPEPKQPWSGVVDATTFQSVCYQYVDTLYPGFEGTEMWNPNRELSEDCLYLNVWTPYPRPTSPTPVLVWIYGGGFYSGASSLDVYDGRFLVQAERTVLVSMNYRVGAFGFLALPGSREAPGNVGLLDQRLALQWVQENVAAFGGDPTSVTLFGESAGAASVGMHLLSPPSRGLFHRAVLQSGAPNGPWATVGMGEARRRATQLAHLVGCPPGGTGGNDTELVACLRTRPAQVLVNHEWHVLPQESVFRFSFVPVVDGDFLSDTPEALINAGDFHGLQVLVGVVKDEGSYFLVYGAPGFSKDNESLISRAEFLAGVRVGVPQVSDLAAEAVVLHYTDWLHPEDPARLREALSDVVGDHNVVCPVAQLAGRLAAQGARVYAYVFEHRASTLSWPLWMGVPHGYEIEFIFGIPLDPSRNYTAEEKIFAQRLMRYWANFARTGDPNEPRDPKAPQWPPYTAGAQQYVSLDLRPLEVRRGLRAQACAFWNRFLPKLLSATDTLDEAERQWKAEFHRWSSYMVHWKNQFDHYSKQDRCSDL

CCCC(CCC)(C(=O)OCC)C(=O)OCC
inactive: Potency [1] | Potency [2] | Potency [3] | Potency [4]

CCCC(=O)OCCC(C)C
inactive: Potency [1] | Potency [2] | Potency [3] | Potency [4]

C#CC(C)(O)CC(C)C (stereo not given)
inactive: Potency [1] | Potency [2] | Potency [3] | Potency [4]

O=[N+]([O-])c1nccn1CO[C@@H](CO)[C@H](O)CO
inactive: Potency [1] | Potency [2] | Potency [3] | Potency [4]

CC(=O)c1c(C)c([N+](=O)[O-])c(C(C)(C)C)c([N+](=O)[O-])c1C
inactive: Potency [2] | Potency [3] | Potency [4]
active: Potency [1] 79.6 µM

CCC(N)(CO)CO
inactive: Potency [1] | Potency [2] | Potency [3] | Potency [4]

Cc1cccc(C(C)(C)C)c1O
inactive: Potency [1] | Potency [2] | Potency [3] | Potency [4]

CCCCCCCCN(C)C
inactive: Potency [1] | Potency [2] | Potency [3] | Potency [4]

CCCCCCCCCOC(=O)CCCCC(=O)OCCCCCCC
inactive: Potency [1] | Potency [2] | Potency [3] | Potency [4]

CC(C)(C)S
inactive: Potency [1] | Potency [2] | Potency [3] | Potency [4]

O=C1c2ccccc2C(=O)C1c1ccc2ccccc2n1
inactive: Potency [1] | Potency [2] | Potency [3] | Potency [4]

CC(C)CC(C)(N)C#N (stereo not given)
inactive: Potency [1] | Potency [2] | Potency [3] | Potency [4]

CC(=O)NS(=O)(=O)c1ccc(N)cc1
inactive: Potency [1] | Potency [2] | Potency [3] | Potency [4]

C=CC(=O)NC(C)C
inactive: Potency [1] | Potency [2] | Potency [3] | Potency [4]

N[C@@H](COP(=O)(O)O)C(=O)O
inactive: activity, negative = inhibition [1] 0.067% [at 23.6 µM] | activity change, negative = inhibition [2] 1.8% [at 23.6 µM] | activity change, negative = inhibition [3] 4.21% [at 23.8 µM] | activity change, negative = inhibition [4] 4.37% [at 23.6 µM]

CC(C[N+](C)(C)C)OC(N)=O (stereo not given)
inactive: Potency [1] | Potency [2] | Potency [3] | Potency [4]

CC(=O)OCC(=O)[C@@]12N=C(C)O[C@@H]1C[C@H]1[C@@H]3CCC4=CC(=O)C=C[C@]4(C)[C@H]3[C@@H](O)C[C@@]12C
inactive: Potency [1] | Potency [2] | Potency [3] | Potency [4]

COc1cc2c(c(OC)c1OC)-c1ccc(OC)c(=O)cc1[C@@H](NC(C)=O)CC2
inactive: Potency [1] | Potency [2] | Potency [3] | Potency [4]

CC(=O)OC/C=C(\C)CC/C=C(\C)CCC=C(C)C
inactive: Potency [1] | Potency [2] | Potency [3] | Potency [4]

CCOC(=O)OCC
inactive: Potency [1] | Potency [2] | Potency [3] | Potency [4]

CC(C)(C)CCCCCCOC(=O)c1ccccc1C(=O)OCCCCCCC(C)(C)C
inactive: Potency [1] | Potency [2] | Potency [3] | Potency [4]

CCOc1nc(F)cc2nc(S(=O)(=O)Nc3c(Cl)cccc3C(=O)OC)nn12
inactive: Potency [1] | Potency [2] | Potency [3] | Potency [4]

NC(N)=NC(N)=NCCc1ccccc1
inactive: Potency [1] | Potency [2] | Potency [3] | Potency [4]

CCCCCCCC(=O)OCC
inactive: Potency [1] | Potency [2] | Potency [3] | Potency [4]

Oc1cccc(-c2c3nc(c(-c4cccc(O)c4)c4ccc([nH]4)c(-c4cccc(O)c4)c4nc(c(-c5cccc(O)c5)c5ccc2[nH]5)CC4)C=C3)c1
inactive: Potency [1] | Potency [2] | Potency [3] | Potency [4]

CCOCC(O)COc1ccc(NC(=O)CC[S+](C)C)cc1 (stereo not given)
inactive: Potency [1] | Potency [2] | Potency [3] | Potency [4]

O=C(N[C@@H](Cc1ccccc1)[C@@H](O)C(=O)N1C[C@@H](O)[C@@H](O)C1)c1cc2cc(Cl)ccc2[nH]1
inactive: Potency [1] | Potency [2] | Potency [3] | Potency [4]

CC(=O)Oc1ccccc1C(=O)O
inactive: Potency [1] | Potency [2] | Potency [3] | Potency [4]

CCc1ccc2c(c1)C(=O)c1ccccc1C2=O
inactive: Potency [1] | Potency [2] | Potency [3] | Potency [4]

C[N+](C)(C)CCOC(=O)CCC(=O)OCC[N+](C)(C)C
inactive: Potency [1] | Potency [2] | Potency [3] | Potency [4]

CCCCCCCCCCC=CC1CC(=O)OC1=O (stereo not given)
inactive: Potency [1] | Potency [2] | Potency [3] | Potency [4]

Cc1ccc(C(C)(C)C)c(O)c1
inactive: Potency [1] | Potency [2] | Potency [3] | Potency [4]

COc1c(Cl)c(Cl)c(Cl)c(Cl)c1Cl
inactive: Potency [1] | Potency [2] | Potency [3] | Potency [4]

CC(C)(C)C(=O)OCOP(=O)(COCCn1cnc2c(N)ncnc21)OCOC(=O)C(C)(C)C
active: Potency [1] 30.9 µM | Potency [2] 38.9 µM | Potency [3] 13.8 µM
inactive: Potency [4]

OC[C@H]1O[C@@H](OCCc2ccc(O)cc2)[C@H](O)[C@@H](O)[C@@H]1O
inactive: Potency [1] | Potency [2] | Potency [3] | Potency [4]

CCCCCCCCCCC(=O)O
inactive: Potency [1] | Potency [2] | Potency [3] | Potency [4]

CCCCN(C)C
inactive: Potency [1] | Potency [2] | Potency [3] | Potency [4]

CC(C)(C)c1nnc(NS(=O)(=O)c2ccccc2)s1
inactive: Potency [1] | Potency [2] | Potency [3] | Potency [4]

CCOC(=O)c1ccc(O)cc1
inactive: Potency [1] | Potency [2] | Potency [3] | Potency [4]

CCN[C@H]1CN(CCCOC)S(=O)(=O)c2sc(S(N)(=O)=O)cc21
inactive: Potency [1] | Potency [2] | Potency [3] | Potency [4]

Cc1cccc2cccnc12
inactive: Potency [1] | Potency [2] | Potency [3] | Potency [4]

CC1(C)OC(=O)NC1=O
inactive: Potency [1] | Potency [2] | Potency [3] | Potency [4]

CC(C)(C)C(=O)C(Oc1ccc(Cl)cc1)n1ccnc1 (stereo not given)
inactive: Potency [1] | Potency [2] | Potency [3] | Potency [4]

Cc1ccccc1S(=O)(=O)O
inactive: Potency [1] | Potency [2] | Potency [3] | Potency [4]

Nc1ccc(Nc2ccccc2)cc1
inactive: Potency [1] | Potency [2] | Potency [3] | Potency [4]

CC(=O)OCCOCCOCCOC(C)=O
inactive: Potency [1] | Potency [2] | Potency [3] | Potency [4]

SC1CCCC1
inactive: Potency [1] | Potency [2] | Potency [3] | Potency [4]

C[C@H]1[C@@H](c2ccccc2)NC(=O)N1C
inactive: Potency [1] | Potency [2] | Potency [3] | Potency [4]

CC(C)(CO)CO
inactive: Potency [1] | Potency [2] | Potency [3] | Potency [4]

CCO[Si](OCC)(OCC)c1ccccc1
inactive: Potency [1] | Potency [2] | Potency [3] | Potency [4]

Clc1ccc2c(c1)Nc1ccccc1S2
inactive: Potency [1] | Potency [2] | Potency [3] | Potency [4]

O=C(NCc1ncc(C(F)(F)F)cc1Cl)c1c(Cl)cccc1Cl
inactive: Potency [1] | Potency [2] | Potency [3] | Potency [4]

O=C(O)CCCCCCCC(=O)O
inactive: Potency [1] | Potency [2] | Potency [3] | Potency [4]

Cc1cccc2ccccc12
inactive: Potency [1] | Potency [2] | Potency [3] | Potency [4]

Oc1ccc(C2(c3ccc(O)c(C4CCCCC4)c3)CCCCC2)cc1C1CCCCC1
inactive: Potency [1] | Potency [2] | Potency [3] | Potency [4]

CCC(C)c1ccccc1O (stereo not given)
inactive: Potency [1] | Potency [2] | Potency [3] | Potency [4]

C/C=C(C)/C=C/C=C(C)C
inactive: Potency [1] | Potency [2] | Potency [3] | Potency [4]

CCC1(C)CC(=O)NC1=O (stereo not given)
inactive: Potency [1] | Potency [2] | Potency [3] | Potency [4]

Fc1ccc([C@@H]2CCNC[C@H]2COc2ccc3c(c2)OCO3)cc1
inactive: Potency [1] | Potency [2] | Potency [3] | Potency [4]

Clc1cccc(Cl)n1
inactive: Potency [1] | Potency [2] | Potency [3] | Potency [4]
